Activity calls are given as the source filed them.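 The calls were made as follows, unless noted: active = fluorescence slope higher than the sample average by over 3 SD (cut at about -0.22 in these data, passing the limit was not always enough); inactive = the rest.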
Legend:
[1] = inhibitors of TNFa-induced NFkB p65 translocation, primary screen, imaging, HUVEC, MLSMR starter and 10KST1 sets (AID 438;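 active = inhibition above 20% together with a positive visual image hit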;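 also: compound added about 3h40 before a 20 min TNFalpha stimulation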;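 as to inhibition: signal is the nuclear over cytoplasmic p65 intensity ratio per well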); settings: HUVEC TNFa-induced p65 nuclear translocation; cell count: measured here: nuclei count (cytotoxicity indicator), at 2.08 µM; inhibition: at 2 µM, stronger effect = higher value, 0% TNFa-plus-vehicle, 100% no-TNFa wells
[2] = reduction of polyQ htt aggregates in cells – imaging, exon1htt(103Q)mCFP cells, high-content imaging, primary screen (AID 483;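 active = visual image review flags a hit and inhibition of aggregation exceeds 20%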;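 also: compound exposure lasted 3 days before fixation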;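 as to nuclei count: percent of the per-plate median nuclei count of sample wells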); settings: exon1htt(103Q)mCFP cell line, aggregate imaging, at 2 µM; inhibition of aggregation: stronger effect = higher value; nuclei count: measured here: cell count, toxicity
[3] = endothelial E-selectin expression blockers – imaging, HUVEC, immunofluorescence, MLSMR starter and 10KST1 sets, primary screen (AID 487;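 active = visually confirmed hit in the image check and inhibition above 20%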;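 as to inhibition: signal is fraction of cell area covered by stained E-selectin grains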;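 as to nuclei count: 100% = median nuclei count of all wells on the same plate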); settings: HUVEC TNFalpha-induced E-selectin immunofluorescence imaging, at 2 µM; inhibition: stronger effect = higher value; nuclei count: measured here: cell number, toxicity
[4] = target: Voltage-gated potassium channel subunit beta-2 (Rattus norvegicus) (UniProt P62483); assay: inhibitors of rat Kvbeta2 reductase activity – biochemical, NADPH fluorescence, primary screen (AID 622); settings: recombinant KvBeta, 4-cyanobenzaldehyde reduction, at 10 µM, stronger effect = higher value;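 also: slope of raw intensity against log time taken from 70 to 1610 s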
[5] = target: Voltage-gated potassium channel subunit beta-2 (Rattus norvegicus) (UniProt P62483); assay: enhancers of rat Kvbeta2 NADPH turnover – biochemical, NADPH fluorescence, primary screen (AID 623;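 active = NADPH fluorescence slope more negative than the mean of all samples by about 3 SD, 99.7% confidence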;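 also: fluorescence intensity change per second fitted from 20 to 320 s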); settings: Recombinant KvBeta, NADPH fluorescence decrease slope, 10 min; at 10 µM; stronger effect = lower value
[6] = target: Alpha-2C adrenergic receptor (Homo sapiens) (UniProt P18825); assay: compounds altering alpha2C-coupled GIRK flux – cell-based, HEK293 alpha2C/GIRK1/2, thallium flux, primary screen (AID 624;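 active = fluorescence slope after compound addition differing from the mean of all screened samples at 99.7% confidence, in either direction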;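 also: slope of fluorescence ratio to pre-addition baseline per second over 15 to 24 s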); settings: thallium flux BTC fluorescence, at 10 µM, actives lie on both sides
[7] = blockers of RIG-like receptor reporter activation – cell-based, Sendai virus stimulus, luciferase, 10K MLSCN set, TLR/RLR signaling modifier project, primary screen (AID 602276;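 active = inhibition at or above 50% at 10 µM; inactive = inhibition below 50%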;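 also: firefly luciferase from ISG56 promoter only with Renilla not read in this screen; 0% = Sendai virus plus DMSO and 100% = medium plus DMSO without virus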); settings: HEK293 RL24 IRF3 luciferase reporter, at 10 µM, stronger effect = higher value
[8] = TLR3 IRF3 reporter activation blockers – cell-based, poly I:C stimulus, luciferase, 10K MLSCN set, primary screen (AID 602277;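 active = inhibition of the reporter signal at or above 50%; inactive = inhibition below 50%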); settings: HEK293-TLR3 RL24 IRF3 luciferase reporter, at 10 µM, stronger effect = higher value

Chain of Voltage-gated potassium channel subunit beta-2 (Rattus norvegicus) (P62483 whole entry, looked up): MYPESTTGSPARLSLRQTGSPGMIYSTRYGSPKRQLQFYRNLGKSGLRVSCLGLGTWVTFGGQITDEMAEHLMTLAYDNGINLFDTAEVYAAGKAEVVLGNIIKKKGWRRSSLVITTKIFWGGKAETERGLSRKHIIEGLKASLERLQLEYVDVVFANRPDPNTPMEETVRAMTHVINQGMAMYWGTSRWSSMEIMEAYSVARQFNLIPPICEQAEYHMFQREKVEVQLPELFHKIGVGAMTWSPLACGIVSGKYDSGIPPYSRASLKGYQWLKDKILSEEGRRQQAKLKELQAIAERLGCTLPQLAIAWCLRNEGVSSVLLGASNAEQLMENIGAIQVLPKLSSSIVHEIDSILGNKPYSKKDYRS
Chain of Alpha-2C adrenergic receptor (Homo sapiens) (P18825 whole entry, looked up): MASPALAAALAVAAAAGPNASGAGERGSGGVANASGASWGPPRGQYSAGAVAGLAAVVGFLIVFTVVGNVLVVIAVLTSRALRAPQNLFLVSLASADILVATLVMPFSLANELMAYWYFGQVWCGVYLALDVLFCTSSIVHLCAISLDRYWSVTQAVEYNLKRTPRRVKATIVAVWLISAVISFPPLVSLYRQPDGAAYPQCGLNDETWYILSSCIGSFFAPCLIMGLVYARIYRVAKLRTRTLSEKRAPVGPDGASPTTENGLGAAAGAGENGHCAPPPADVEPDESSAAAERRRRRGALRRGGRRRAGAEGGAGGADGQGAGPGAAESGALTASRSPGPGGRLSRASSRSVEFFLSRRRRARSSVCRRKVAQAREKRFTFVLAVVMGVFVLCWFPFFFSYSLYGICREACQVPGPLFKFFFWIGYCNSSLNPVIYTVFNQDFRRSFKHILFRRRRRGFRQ

Row | SMILES | cell count [1] | inhibition [1] | inhibition of aggregation [2] | nuclei count [2] | inhibition [3] | nuclei count [3] | fluorescence slope [4] | NADPH fluorescence slope [5] | slope [6] | inhibition [7] | inhibition [8]
1 | COc1ccc(S(=O)(=O)Nc2cccc(C)n2)c2ccccc12 | 713 | 6.1% (inactive) | -1.6% (inactive) | 76.3% | 41.3% (inactive) | 92.3% | -0.528 (inactive) | 2.4e-05 (inactive) | 0.00605 (inactive) | -6.27% (inactive) | 0.733% (inactive)
2 | CCn1c(SCC(=O)N2c3ccccc3CCc3ccccc32)nc2c1c(=O)n(C)c(=O)n2C | 706 | -3.2% (inactive) | 25.6% (inactive) | 80.2% | -2.5% (inactive) | 131% | -0.516 (inactive) | -8.1e-05 (inactive) | 0.0052 (inactive) | 5.5% (inactive) | 16.2% (inactive)
3 | Cc1onc(-c2ccccc2)c1C(=O)N1CCN(C(=O)c2ccco2)CC1 | 601 | 2.2% (inactive) | -0.2% (inactive) | 111% | -20.4% (inactive) | 93.8% | -0.5 (inactive) | -4.3e-05 (inactive) | 0.00556 (inactive) | 14.1% (inactive) | 20.5% (inactive)
4 | Fc1ccc(-c2nnc3ccc(N4CCCC4)nn23)cc1 | 662 | 0.5% (inactive) | -1% (inactive) | 97.7% | -61.6% (inactive) | 120% | -0.56 (inactive) | 2e-05 (inactive) | 0.00653 (inactive) | 3.21% (inactive) | -61.2% (inactive)
5 | CN(C)S(=O)(=O)Nc1ccccc1C(N)=O | 425 | -9.8% (inactive) | -9.1% (inactive) | 102% | -21.7% (inactive) | 109% | -0.355 (inactive) | -3.8e-05 (inactive) | 0.00484 (inactive) | 15.1% (inactive) | 11.7% (inactive)
6 | CCOc1ccccc1N(C(=O)c1ccco1)C(C(=O)NC1CCCC1)c1cccnc1 (stereo not drawn) | 634 | -9.3% (inactive) | 12.2% (inactive) | 79.6% | 10% (inactive) | 116% | -0.563 (inactive) | 2.3e-05 (inactive) | 0.00563 (inactive) | -2.81% (inactive) | 13.5% (inactive)
7 | CCn1ncc(C2=NOC(C(=O)Nc3ccc4c(c3)OCO4)C2)c1C (stereo not drawn) | 640 | -0.3% (inactive) | 0.2% (inactive) | 99.9% | -156% (inactive) | 112% | -0.5 (inactive) | -0.000277 (inactive) | 0.00345 (inactive) | -17.8% (inactive) | -34% (inactive)
8 | O=C(Nc1cccc(F)c1)c1cccc(S(=O)(=O)N2CCOCC2)c1 | 566 | 3% (inactive) | -14% (inactive) | 94.3% | -38.9% (inactive) | 92.1% | -0.504 (inactive) | -5.2e-05 (inactive) | 0.00763 (inactive) | 10.5% (inactive) | 98.3% (active)
9 | COc1ccc(C)cc1S(=O)(=O)N(C)CC(=O)Nc1ccc2c(c1)OCCO2 | 489 | -8.1% (inactive) | 7.6% (inactive) | 92.1% | 22.5% (inactive) | 110% | -0.427 (inactive) | 3.4e-05 (inactive) | 0.00534 (inactive) | -4.31% (inactive) | -10.2% (inactive)
10 | CS(=O)(=O)Nc1ccccc1C(=O)O | 363 | -2.1% (inactive) | -4.3% (inactive) | 113% | -81.2% (inactive) | 121% | -0.411 (inactive) | -2.7e-05 (inactive) | 0.00253 (inactive) | 11.5% (inactive) | 33% (inactive)
11 | O=C(Nc1ccc2c(c1)OCO2)C(c1ccccc1)N1CCC2(CC1)OCCO2 (stereo not drawn) | 649 | 2% (inactive) | -13.5% (inactive) | 107% | 23.5% (inactive) | 115% | -0.51 (inactive) | 3.6e-05 (inactive) | 0.00477 (inactive) | -14.7% (inactive) | 1% (inactive)
12 | CCN1CCN(Cc2ccc(NC(=O)Nc3ccccc3)cc2)CC1 | 552 | -7.5% (inactive) | -20.2% (inactive) | 56.6% | -49.1% (inactive) | 102% | -0.605 (inactive) | -1.7e-05 (inactive) | 0.00679 (inactive) | 10.6% (inactive) | -14.4% (inactive)
13 | Cc1ccc2c(c1)-c1c(cnn1CC(=O)NC(C)CCc1ccco1)CO2 (stereo not drawn) | 799 | 4.6% (inactive) | -8% (inactive) | 119% | -62.3% (inactive) | 125% | -0.577 (inactive) | -2e-05 (inactive) | 0.00658 (inactive) | 11.5% (inactive) | 29.3% (inactive)
14 | COCCNC(=O)c1ccc(CS(=O)(=O)c2c(Cl)cccc2Cl)o1 | 462 | -6.8% (inactive) | 22.9% (inactive) | 103% | -46.3% (inactive) | 112% | -0.428 (inactive) | 2.4e-05 (inactive) | 0.00478 (inactive) | -1.52% (inactive) | 24.5% (inactive)
15 | Cc1ccccc1NS(=O)(=O)c1cc(C(=O)N2CCCC2)ccc1C | 481 | -7.1% (inactive) | 16.1% (inactive) | 86.1% | 9.5% (inactive) | 94.2% | -0.601 (inactive) | -3.9e-05 (inactive) | 0.00473 (inactive) | -10.7% (inactive) | 6.74% (inactive)
16 | Cc1ccc(OC(=O)CCC(=O)OCCCC(F)(F)C(F)(F)F)cc1 | 403 | -3% (inactive) | 4.9% (inactive) | 103% | 4.5% (inactive) | 92.5% | -0.382 (inactive) | -5.9e-05 (inactive) | 0.00733 (inactive) | 3.53% (inactive) | 21.1% (inactive)
17 | Cc1cccc(N2CCN(Cc3c(C)n(C)n(-c4ccccc4)c3=O)CC2)c1C | 451 | 0.5% (inactive) | 9.8% (inactive) | 92.6% | -29.6% (inactive) | 124% | -0.465 (inactive) | 5.9e-05 (inactive) | 0.00748 (inactive) | 13.4% (inactive) | 18.5% (inactive)
18 | Cc1ccc(C2CC(c3ccc(C)cc3)n3nc(N)nc3N2)cc1 (stereo not drawn) | 871 | 2.8% (inactive) | 15.1% (inactive) | 95.1% | -71.7% (inactive) | 116% | -0.613 (inactive) | -1.7e-05 (inactive) | 0.00808 (inactive) | -11.6% (inactive) | 0.814% (inactive)
19 | CC(C)CCNC(=O)C(c1ccco1)N(CC1CCCO1)C(=O)Cn1nnc2ccccc21 (stereo not drawn) | 393 | 10.3% (inactive) | 5.4% (inactive) | 104% | -72.5% (inactive) | 103% | -0.612 (inactive) | -4.6e-05 (inactive) | 0.00382 (inactive) | 8.01% (inactive) | 16.4% (inactive)
20 | O=c1oc2ccccc2c(O)c1CN1CCCCC1 | 361 | 2.9% (inactive) | 4.9% (inactive) | 48.1% | -83.3% (inactive) | 117% | -0.407 (inactive) | -6.8e-05 (inactive) | 0.00535 (inactive) | 15.4% (inactive) | 8.62% (inactive)
21 | CCOC(=O)CSC1=C(C#N)C(c2ccc(Cl)cc2)C(C(=O)OC)C(=O)N1 (stereo not drawn) | 495 | 4.4% (inactive) | -24.6% (inactive) | 40.5% | -80% (inactive) | 95.7% | -0.394 (inactive) | -5.6e-05 (inactive) | 0.00371 (inactive) | 7.95% (inactive) | 25.3% (inactive)
22 | CC(NC(=O)c1ccc2c(c1)OCO2)C(c1cccs1)N1CCOCC1 (stereo not drawn) | 462 | -6.6% (inactive) | 17.3% (inactive) | 113% | -29.4% (inactive) | 115% | -0.618 (inactive) | 2.3e-05 (inactive) | 0.00632 (inactive) | 12.6% (inactive) | 15.4% (inactive)
23 | CC(CCc1ccccc1)NC(=O)c1ccc(Br)o1 (stereo not drawn) | 570 | -7.8% (inactive) | 2.5% (inactive) | 83.4% | -78.2% (inactive) | 95.1% | -0.449 (inactive) | -3.4e-05 (inactive) | 0.00563 (inactive) | 7.34% (inactive) | 9.03% (inactive)
24 | COc1ccccc1C(=O)Nc1ccc(N2CCN(Cc3ccccc3)CC2)cc1 | 690 | 12% (inactive) | 23.2% (inactive) | 95.9% | 19.4% (inactive) | 97% | -0.611 (inactive) | -1.3e-06 (inactive) | 0.00369 (inactive) | 9.6% (inactive) | -11% (inactive)
25 | NC(=O)CSCc1ccc(Br)cc1 | 313 | 8.3% (inactive) | 12.7% (inactive) | 91.7% | -103% (inactive) | 105% | -0.579 (inactive) | -5e-05 (inactive) | 0.00494 (inactive) | 11.5% (inactive) | 13.5% (inactive)
26 | Cc1cc(C(=O)Nc2nnc(C(F)(F)F)s2)no1 | 342 | -4.7% (inactive) | -8% (inactive) | 98% | -25.5% (inactive) | 106% | -0.447 (inactive) | 1.8e-05 (inactive) | 0.00633 (inactive) | -1.51% (inactive) | -19.4% (inactive)
27 | CC1CCCCC1NC(=O)Cn1ncc2ccccc21 (stereo not drawn) | 827 | -6.9% (inactive) | 10.9% (inactive) | 94% | -81.1% (inactive) | 123% | -0.555 (inactive) | -4.8e-05 (inactive) | 0.00699 (inactive) | 11.9% (inactive) | 34.8% (inactive)
28 | Nc1[nH]nc2nc(N3CCCC3)nc(-c3ccccc3)c12 | 341 | -9.5% (inactive) | 20.6% (inactive) | 60.5% | -53% (inactive) | 117% | -0.477 (inactive) | -3.4e-05 (inactive) | 0.00548 (inactive) | 11.8% (inactive) | 18.8% (inactive)

Source: PubChem BioAssay
